Experimental data published in PubChem BioAssay (NCATS).
Activity calls are given as the source filed them. A call without a number means that no potency is given here. The call rests on the fitted dose curve; in most records, active means well fitted inhibition curve with a large enough effect; inconclusive means small, poorly fitted or top-dose-only effect; inactive means flat fitted curve, though single readings scatter.

Biological target: Luciferin 4-monooxygenase (Photinus pyralis) (UniProt P08659)
Assay: Primary firefly luciferase (FLuc) qHTS assay for identification of artifact compounds. (AID 1845220); further: nearly all actives have a fitted effect of over 60% in size
Details: purified firefly luciferase, luminescence, 5 min; series mostly up to 54.1 µM
Source text: PI: Alexander Tropsha Ph.D.
UNC Eshelman School of Pharmacy
University of North Carolina, Chapel Hill, North Carolina
Hits from high-throughput screening (HTS) of chemical libraries are often false positives due to their interference with the assay detection technology. In response to this problem, we generated the largest publicly available library of chemical liabilities and developed a free webtool to predict HTS artifacts, both of which are described herein. More specifically, we generated, curated, and integrated HTS datasets for thiol reactivity, redox activity, and luciferase (firefly and nano) activity. Using these curated datasets, we developed and validated several Quantitative Structure-Interference Relationship (QSIR) models to predict nuisance behavior. […] These models were employed for virtual profiling of the National Center for Advancing Translational Science's (NCATS) in-house library, and 256 compounds for each assay were selected for the experimental validation of nuisance behavior. The BA for these external predictions ranged from 58 to 78% for compounds within the applicability domains of the models. […] The models developed in this study, along with aggregation models previously developed by our group (SCAM Detective) were implemented in "Liability Predictor," an online tool which may be used as part of chemical library design or for triaging HTS hits. Both the models and the curated datasets are publicly available at https://liability.mml.unc.edu/.
SEQUENCE No. (e.g., 1, 2, 3, etc.); […] (e.g., Cells, Incubation, Reagent, etc.); VALUE; DESCRIPTION.
1; Reagent; 3 uL; Luciferase substrate mixture.
2; Compounds and control; 16 nL; Kalypsis pin tool (Wako USA) equipped with a 1536-well pin head.
4; Reagent; 1 uL; Luciferase enzyme.
6; Detection; Luminescence, ViewLux microplate reader.
NOTES (numbers refer to Sequence numbers above)
1. 3 uL of luciferase substrate mixture containing D-luciferin and ATP (final concentrations of 10 uM and 10 uM, respectively) in assay buffer (10 mM Mg-acetate, 0.01% Tween-20, 0.05% bovine serum albumin, 50 mM Tris acetate, pH 7.6) was dispensed into all wells of a 1536-well assay plate (solid-bottom white plate; Greiner Bio One, Monroe, NC).
2. A Wako Pin-tool (Wako Automation, Richmond, VA) was used to transfer 16 nL of compounds (consisting of 7-plates in qHTS format, final concentration range 18.3 nM to 114 uM) or control PTC124 (final concentration range 1.22 nM to 40 uM).
3. 15 min. incubation at room temperature protected from light.
4. 1 uL of luciferase enzyme (final concentration 10 nM, Photinus pyralis luciferase) or buffer was dispensed for a final assay volume of 4 uL.
5. Plates were centrifuged (121xg, 15 seconds) and incubated for 5 minutes.
6. Samples were read for luminescence on a ViewLux CCD imager (PerkinElmer). Data were normalized to no-enzyme (0% activity) and no-inhibitor (DMSO; 100%) controls and the resulting percent inhibition data were fitted to a 4-parameter Hill equation using NCATS in-house software.
Potency means the concentration at half of the fitted maximal effect.

| Structure (SMILES) | Potency | activity change, negative = inhibition |
| --- | --- | --- |
| Oc1ccccc1-c1cc(-c2ccccc2F)[nH]n1 | 1.69 µM (active) |  |
| CC(=C\C(C)O)/C=C(\C)C(=O)CC1CC(CC(N)=O)CC(=O)O1 (stereo not given) | inactive |  |
| CC1(C)C2CCC1(C)C(OC(=O)C(O)(CC(=O)O)CC(=O)O)C2 (stereo not given) | inactive |  |
| COC(O)(CC(C)C)C1Oc2cc(C)[nH]c(=O)c2O1 (stereo not given) | inactive |  |
| C=C1C(=O)O[C@@H]2CC(C)=C([C@@H](C)CCCOC(C)=O)[C@@H](O)[C@H]12 | inactive |  |
| C=C1CC[C@H]2[C@@](C)(CCC(OC3OC(CO)C(O)C(O)C3O)[C@@]2(C)CO)C1C(=O)CC1=CCOC1=O (stereo not given in full) | inactive |  |
| CCCN1CCC[C@@H](c2cccc(S(C)(=O)=O)c2)C1 | inactive |  |
| CC1=C[C@H]2[C@@H](CC1=O)[C@H](C)C[C@H](O)[C@H]2C(C)C | inactive |  |
| CC1=CC(=O)CC(C)(C)C1CCC(C)O[C@@H]1O[C@H](CO)[C@@H](O)[C@H](O)[C@H]1O (stereo not given in full) | inactive |  |
| C=C(C(=O)O)[C@H]1C[C@]2(C)C(=O)CC[C@]23O[C@H]1C[C@@H]3C | inactive |  |
| CC(C)=CC[C@H]1O[C@]2(O)C([C@H]3CCC4[C@@]5(C)CC[C@H](O[C@@H]6O[C@H](CO)[C@H](O)[C@H](O[C@@H]7O[C@H](CO)[C@@H](O)[C@H](O)[C@H]7O)[C@H]6O[C@@H]6O[C@@H](C)[C@H](O)[C@@H](O)[C@H]6O)C(C)(C)C5CC[C@@]4(C)[C@]3(C)[C@H]2O)[C@@]1(C)O (stereo not given in full) |  | 0.583% [at 11.6 µM] (inactive) |
| CC[C@H](NC(=O)c1c(O)c(-c2ccccc2)nc2ccccc12)c1ccccc1 | inactive |  |
| CC(CC12CCCN1C(=O)C1CCCN1C2=O)OC(N)=O (stereo not given) | inactive |  |
| CC1=C2C(=O)C=C(CO[C@@H]3O[C@H](CO)[C@@H](O)[C@H](O)[C@H]3O)[C@@H]2[C@H]2OC(=O)[C@H](C)[C@@H]2[C@@H](O)C1 | inactive |  |
| Cc1ccc(-n2nc(C(C)(C)C)cc2NC(=O)Nc2cc(COc3cccnc3)[nH]n2)cc1 | inactive |  |
| CC(O)C1NC(=O)C2CCCN2C1=O (stereo not given) | inactive |  |
| CC1(C)O[C@H]2CC(=O)OC[C@@]23C1=C(O)C(=O)[C@]1(C)C3CC[C@@]2(C)[C@H](c3ccoc3)OC(=O)[C@H]3O[C@]321 (stereo not given in full) | inactive |  |
| C[C@@H]1O[C@@H](OC(=O)Cc2ccccc2)[C@H](O)[C@H](O)[C@H]1O | inactive |  |
| C[C@]1(OC(=O)/C=C/c2ccc(O)cc2)C[C@@H](O)[C@]2(O)C=CO[C@@H](O[C@@H]3O[C@H](CO)[C@@H](O)[C@H](O)[C@H]3O)C12 (stereo not given in full) | inactive |  |
| CCOC(=O)C(CCc1ccccc1)NC1CCCN2CCCC(C(=O)O)N2C1=O (stereo not given) | inactive |  |

| Structure (SMILES) | Potency | activity change, negative = inhibition |
| --- | --- | --- |
| CCC(C)C(C(=O)O)N1Cc2c(OCC=C(C)C)c(C)c(OC)c(C(=O)O)c2C1=O (stereo not given) | inactive |  |
| C=C1C(=O)O[C@@H]2/C=C(\C)CC/C=C(\C(=O)O[C@@H]3O[C@H](CO)[C@@H](O)[C@H](O)[C@H]3O)CC[C@@H]12 | inactive |  |
| CC1=C2CC(O)(C(C)(C)O)C(O[C@@H]3O[C@H](CO)[C@@H](O)[C@H](O)[C@H]3O)CC(C)C2CC1=O (stereo not given in full) | inactive |  |
| COc1ccc(C2C(C(=O)O)C(C(=O)O)C2c2ccc(OC)cc2O[C@@H]2O[C@H](CO)[C@@H](O)[C@H](O)[C@H]2O)c(O[C@@H]2O[C@H](CO)[C@@H](O)[C@H](O)[C@H]2O)c1 (stereo not given in full) | inactive |  |
| C[C@@H]1CC[C@]2(C(=O)O[C@@H]3O[C@H](CO[C@@H]4O[C@H](CO)[C@@H](O)[C@H](O)[C@H]4O)[C@@H](O)[C@H](O)[C@H]3O)CC[C@]3(C)C(=CCC4[C@@]5(C)CC[C@H](O)[C@](C)(C(=O)O)C5CC[C@]43C)[C@@H]2[C@]1(C)O (stereo not given in full) |  | -0.663% [at 11.6 µM] (inactive) |
| Cc1cccc(-c2nn3c(c2-c2ccnc4ccc(C(N)=O)cc24)CCC3)n1 | inactive |  |
| CC1OC(OC2C(OC3C(O[C@H]4CC[C@@]5(C)C(CC[C@]6(C)C5C(=O)CC5=C7CC(C)(C)CC(O)[C@]7(C)CC[C@]56C)C4(C)C)OC(C(=O)O)C(O)C3O)OCC(O)C2O)C(O)C(O)C1O (stereo not given in full) |  | 0.49% [at 11.6 µM] (inactive) |
| Cc1cc(O[C@@H]2O[C@H](COC(=O)CC(=O)O)[C@@H](O)[C@H](O)[C@H]2O)c(C(C)C)cc1O | inactive |  |
| O=C(/C=C/c1ccc(O)c(O)c1)O[C@H]1[C@H](OC2CCCCC2O)O[C@H](CO)[C@@H](O)[C@@H]1O (stereo not given in full) | inactive |  |
| Cc1c(O)cc2c(c1O)COC1(O)CCCOC21 (stereo not given) | inactive |  |
| C/C=C(/C)C(=O)OC1C2OC2C2(CO2)C2C3OC(=O)C(C)C3CCC12C (stereo not given) | inactive |  |
| CC(C)C1(O)C=C2C(=O)CC3C(C)(C(=O)O)CCCC3(C)C2CC1 (stereo not given) | inactive |  |
| CC(=O)NC1CC(=O)C23C(=O)NC(Cc4c[nH]c5ccccc45)C2C(C)=C(C)C(O)C3/C=C/CC(C)/C=C(/C)C(O)C1O (stereo not given) | inactive |  |
| CC1CC(O)/C=C/C(O)/C=C\C(=O)O1 (stereo not given) | inactive |  |
| CC1(C)CC[C@]2(C(=O)O[C@@H]3O[C@H](CO)[C@@H](O)[C@H](O)[C@H]3O)CC[C@]3(C)C(=CCC4[C@@]5(C)CC[C@H](O[C@@H]6O[C@H](C(=O)O)[C@@H](O)[C@H](O)[C@H]6OC6OC(CO)C(O)C(O)C6O)C(C)(C)C5CC[C@]43C)[C@@H]2C1 (stereo not given in full) |  | 1.1% [at 11.6 µM] (inactive) |
| COC(=O)[C@]1(C)CCC[C@@]2(C)C(=O)CC[C@H]3C(=O)C=C(CC[C@@H]21)C3O (stereo not given in full) | inactive |  |
| C=C1C(OC(C)=O)CCC2(C)CCC(C(C)(C)O)CC12 (stereo not given) | inactive |  |
| CC(=O)OC1C(O)/C(C)=C\C2C(OC(=O)c3ccccc3)C(C)CC2(OC(C)=O)C(OC(C)=O)C(C)/C=C/C(C)(C)C1OC(C)=O (stereo not given) | inactive |  |
| O=[N+]([O-])c1cc(Cl)ccc1S(=O)(=O)N1CCN(Cc2ccccc2)CC1 | inactive |  |
| O=C(COCC(=O)N1CCN(C(c2ccccc2)c2ccccc2)CC1)Nc1ccc(Cl)cc1C(=O)O | inactive |  |
